Where “and” joins values, the source holds several entries; their conditions need not be identical. Equal entries are not always repeated. Among all 5,500 compounds or so, about 2,000 (36%) were called active. Roughly 18% stayed inconclusive and do not appear here. No stated cut-off is given here; in the data, active means normalized growth mostly below about 0.91 (no sharp cut-off); inconclusive means no clear call, values can overlap the other calls; inactive means mostly above about 0.92. This is one part of the list.
Assay: chemical genetic growth profiling, strain panel (AID 1159580);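 further: tested at 20 µM; growth read once vehicle control cultures reached saturation at 30 °C; 1 = growth at the plate median or of vehicle wells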
Settings: S. cerevisiae deletion strains, growth OD

Measured: normalized growth

Nc1ccc(S(=O)(=O)c2ccc(N)cc2)cc1
inactive: locus YAL013W, strain DEP1, stronger effect = lower value 1.01 | locus YAL021C, strain ccr4, stronger effect = lower value 0.99 | locus YAL026C, strain drs2, stronger effect = lower value 1 | locus YAL030W, strain snc1, stronger effect = lower value 0.976 | locus YBL061C, strain skt5, stronger effect = lower value 0.993 | locus YBR009C, strain hhf1, stronger effect = lower value 1 | locus YBR021W, strain FUR4, stronger effect = lower value 1.04 | locus YBR023C, strain chs3, stronger effect = lower value 0.979 | locus YBR171W, strain sec66, stronger effect = lower value 1 | locus YBR229C, strain ROT2, stronger effect = lower value 1.01 | locus YBR231C, strain swc5, stronger effect = lower value 0.975 | locus YBR279W, strain paf1, stronger effect = lower value 0.983 | locus YCL011C, strain gbp2, stronger effect = lower value 0.999 | locus YCL016C, strain dcc1, stronger effect = lower value 0.997 | locus YCL029C, strain bik1, stronger effect = lower value 1.03 | locus YCL069W, strain vba3, stronger effect = lower value 1.01 | locus YCR088W, strain abp1, stronger effect = lower value 1.01 | locus YDL005C, strain med2, stronger effect = lower value 0.98 | locus YDL035C, strain GPR1, stronger effect = lower value 1.03 | locus YDL040C, strain nat1, stronger effect = lower value 0.991 | locus YDL074C, strain BRE1, stronger effect = lower value 1.02 | locus YDL101C, strain DUN1, stronger effect = lower value 1.02 | locus YDL134C, strain PPH21, stronger effect = lower value 1.02 | locus YDL185W, strain tfp1, stronger effect = lower value 1.02 | locus YDL192W, strain arf1, stronger effect = lower value 1.01 | locus YDR001C, strain nth1, stronger effect = lower value 1 | locus YDR069C, strain doa4, stronger effect = lower value 0.987 | locus YDR101C, strain arx1, stronger effect = lower value 0.987 | locus YDR137W, strain rgp1, stronger effect = lower value 1.01 | locus YDR159W, strain sac3, stronger effect = lower value 0.979 | locus YDR162C, strain NBP2, stronger effect = lower value 1.04 | locus YDR195W, strain ref2 0.939 | locus YDR297W, strain sur2, stronger effect = lower value 0.996 | locus YDR318W, strain mcm21, stronger effect = lower value 1.01 | locus YDR334W, strain swr1, stronger effect = lower value 0.986 | locus YDR335W, strain msn5, stronger effect = lower value 1 | locus YDR388W, stronger effect = lower value 1 | locus YDR392W, strain spt3, stronger effect = lower value 0.992 | locus YDR502C, strain sam2, stronger effect = lower value 1 | locus YEL003W, strain gim4, stronger effect = lower value 1.01 | locus YEL037C, strain rad23, stronger effect = lower value 1.01 | locus YEL061C, strain CIN8 (second series), stronger effect = lower value 1 | locus YEL061C, strain CIN8, stronger effect = lower value 1.01 | locus YER015W, strain faa2, stronger effect = lower value 0.999 | locus YER016W, strain bim1, stronger effect = lower value 0.991 | locus YER110C, stronger effect = lower value 0.993 | locus YER111C, strain swi4, stronger effect = lower value 1.02 | locus YER155C, strain BEM2 (second series), stronger effect = lower value 0.954 | locus YER155C, strain BEM2, stronger effect = lower value 1.02 | locus YER167W, strain BCK2, stronger effect = lower value 1.02 | locus YFR010W, strain ubp6, stronger effect = lower value 0.988 | locus YGL078C, strain dbp3, stronger effect = lower value 0.993 | locus YGL086W, strain mad1, stronger effect = lower value 1 | locus YGL167C, strain pmr1, stronger effect = lower value 0.995 | locus YGL173C, strain kem1, stronger effect = lower value 0.979 | locus YGL227W, strain vid30, stronger effect = lower value 1.01 | locus YGL240W, strain doc1, stronger effect = lower value 0.988 | locus YGL248W, strain PDE1, stronger effect = lower value 1.02 | locus YGL253W, strain hxk2, stronger effect = lower value 0.99 | locus YGR135W, strain pre9, stronger effect = lower value 1.01 | locus YGR229C, strain SMI1, stronger effect = lower value 1.03 | locus YGR252W, strain gcn5, stronger effect = lower value 1.01 | locus YHR013C, strain ard1, stronger effect = lower value 0.973 | locus YHR027C, strain rpn1, stronger effect = lower value 0.991 | locus YHR030C, strain SLT2, stronger effect = lower value 1.02 and 1.01 | locus YHR079C, strain IRE1 (second series), stronger effect = lower value 1.01 | locus YHR079C, strain IRE1, stronger effect = lower value 1.03 | locus YHR094C, strain hxt1, stronger effect = lower value 1.01 | locus YHR129C, strain ARP1, stronger effect = lower value 1.01 | locus YHR142W, strain chs7, stronger effect = lower value 1.01 | locus YHR200W, strain rpn10, stronger effect = lower value 1 | locus YIL066C, strain RNR3, stronger effect = lower value 1.02 | locus YIL073C, strain SPO22, stronger effect = lower value 1.03 | locus YIL125W, strain kgd1, stronger effect = lower value 1.01 | locus YIR030C, strain dcg1, stronger effect = lower value 1.01 | locus YJL092W, strain hpr5, stronger effect = lower value 0.998 | locus YJL095W, strain BCK1 (second series), stronger effect = lower value 0.983 | locus YJL095W, strain BCK1, stronger effect = lower value 1.02 and 1.03 | locus YJL115W, strain asf1, stronger effect = lower value 1 | locus YJL129C, strain trk1, stronger effect = lower value 0.991 | locus YJL134W, strain LCB3, stronger effect = lower value 1.03 | locus YJL154C, strain vps35, stronger effect = lower value 0.987 | locus YJL164C, strain tpk1, stronger effect = lower value 0.987 | locus YJL166W, strain qcr8, stronger effect = lower value 1 | locus YJL168C, strain set2, stronger effect = lower value 0.996 | locus YJL187C, strain SWE1 (second series), stronger effect = lower value 1.01 | locus YJL187C, strain SWE1, stronger effect = lower value 1 | locus YJR043C, strain POL32, stronger effect = lower value 1.01 | locus YJR066W, strain TOR1, stronger effect = lower value 0.98 | locus YJR075W, strain HOC1, stronger effect = lower value 1.02 | locus YKL009W, strain mrt4, stronger effect = lower value 0.988 | locus YKL068W, stronger effect = lower value 1.01 | locus YKL085W, strain MDH1 (second series), stronger effect = lower value 1.01 | locus YKL085W, strain MDH1, stronger effect = lower value 1.01 | locus YKL160W, strain elf1, stronger effect = lower value 0.988 | locus YKR001C, strain vps1, stronger effect = lower value 0.994 | locus YKR026C, strain gcn3, stronger effect = lower value 0.99 | locus YKR091W, strain srl3, stronger effect = lower value 1 | locus YLL001W, strain dnm1, stronger effect = lower value 0.991 | locus YLL026W, stronger effect = lower value 0.987 | locus YLL041C, strain sdh2, stronger effect = lower value 1.01 | locus YLR027C, strain aat2, stronger effect = lower value 1 | locus YLR039C, strain RIC1, stronger effect = lower value 0.972 | locus YLR058C, strain SHM2, stronger effect = lower value 1.02 | locus YLR102C, strain apc9, stronger effect = lower value 1.01 | locus YLR113W, strain HOG1, stronger effect = lower value 1.05 | locus YLR221C, strain rsa3, stronger effect = lower value 0.984 | locus YLR258W, strain gsy2, stronger effect = lower value 0.999 | locus YLR262C, strain YPT6 (second series), stronger effect = lower value 0.966 | locus YLR262C, strain YPT6, stronger effect = lower value 1.02 | locus YLR268W, strain sec22, stronger effect = lower value 1.01 | locus YLR320W, strain mms22, stronger effect = lower value 0.995 | locus YLR330W, strain CHS5, stronger effect = lower value 1.02 | locus YLR342W, strain FKS1 (second series), stronger effect = lower value 1.03 | locus YLR342W, strain FKS1, stronger effect = lower value 0.996 | locus YLR357W, strain rsc2, stronger effect = lower value 0.969 | locus YLR370C, strain arc18, stronger effect = lower value 0.992 | locus YLR371W, strain rom2, stronger effect = lower value 1.01 | locus YLR384C, strain iki3, stronger effect = lower value 0.987 | locus YLR418C, strain cdc73, stronger effect = lower value 1 | locus YML016C, strain PPZ1, stronger effect = lower value 1.01 | locus YML032C, strain rad52, stronger effect = lower value 0.999 | locus YML120C, strain ndi1, stronger effect = lower value 0.999 | locus YML124C, strain tub3, stronger effect = lower value 1.02 | locus YMR058W, strain fet3, stronger effect = lower value 1 | locus YMR078C, strain ctf18, stronger effect = lower value 1.01 | locus YMR125W, strain sto1, stronger effect = lower value 1 | locus YMR129W, stronger effect = lower value 0.996 | locus YMR205C, strain PFK2, stronger effect = lower value 0.976 | locus YMR223W, strain ubp8, stronger effect = lower value 0.994 | locus YMR231W, strain pep5, stronger effect = lower value 0.986 | locus YMR263W, strain SAP30, stronger effect = lower value 1.01 | locus YMR307W, strain GAS1, stronger effect = lower value 1.08 | locus YNL067W, strain RPL9B, stronger effect = lower value 1.02 | locus YNL071W, strain lat1, stronger effect = lower value 0.997 | locus YNL153C, strain GIM3, stronger effect = lower value 1.01 | locus YNL183C, strain NPR1, stronger effect = lower value 0.98 | locus YNL209W, strain ssb2, stronger effect = lower value 1 | locus YNL233W, strain BNI4, stronger effect = lower value 1.02 | locus YNL248C, strain rpa49, stronger effect = lower value 0.951 | locus YNL250W, strain rad50, stronger effect = lower value 0.985 | locus YNL271C, strain bni1, stronger effect = lower value 0.995 | locus YNL298W, strain CLA4, stronger effect = lower value 1 | locus YNL307C, strain MCK1, stronger effect = lower value 1 | locus YNL322C, strain KRE1 (second series), stronger effect = lower value 1 | locus YNR049C, strain mso1, stronger effect = lower value 1 | locus YNR052C, strain pop2, stronger effect = lower value 1.01 | locus YOL012C, strain htz1 0.692 | locus YOL147C, strain pex11, stronger effect = lower value 1.01 | locus YOR001W, strain rrp6, stronger effect = lower value 0.998 | locus YOR061W, strain CKA2, stronger effect = lower value 1.02 | locus YOR069W, strain VPS5, stronger effect = lower value 1.01 | locus YOR070C, strain gyp1, stronger effect = lower value 0.992 | locus YOR080W, strain dia2, stronger effect = lower value 0.984 | locus YOR083W, strain WHI5, stronger effect = lower value 0.984 | locus YOR106W, strain vam3, stronger effect = lower value 1.01 | locus YOR136W, strain idh2, stronger effect = lower value 1 | locus YOR144C, strain elg1, stronger effect = lower value 1.01 | locus YOR184W, strain ser1, stronger effect = lower value 1.02 | locus YOR231W, strain MKK1, stronger effect = lower value 1.04 | locus YOR265W, strain rbl2, stronger effect = lower value 0.987 | locus YOR270C, strain vph1, stronger effect = lower value 1.05 | locus YOR290C, strain snf2, stronger effect = lower value 0.99 | locus YOR316C, strain cot1, stronger effect = lower value 1 | locus YPL051W, strain arl3, stronger effect = lower value 0.977 | locus YPL055C, strain LGE1, stronger effect = lower value 1.03 | locus YPL078C, strain atp4, stronger effect = lower value 0.998 | locus YPL106C, strain sse1, stronger effect = lower value 0.984 | locus YPL240C, strain hsp82, stronger effect = lower value 0.991 | locus YPL241C, strain CIN2, stronger effect = lower value 1.01 | locus YPL256C, strain CLN2, stronger effect = lower value 1.02 | locus YPR119W, strain clb2, stronger effect = lower value 1.01 | locus YPR141C, strain kar3, stronger effect = lower value 1.02 | locus YPR163C, strain tif3, stronger effect = lower value 1.01 | locus YPR167C, strain met16, stronger effect = lower value 1.01 | strain wtn01, stronger effect = lower value 0.983

— PubChem BioAssay AID1159580 (chemical genetic matrix, 2015)
